PI4K2A block – PI4K2A (human) kinase inhibition; Q9BTU6; 420,000 compounds, 0.13% hits; activity change, negative = inhibition, % at 76.9 µM; purified PI4K2A, ADP-Glo luminescence, 1 h; stronger effect = lower value; in the data active = activity change below about -50%; inconclusive = mostly about -30% to -49%
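In this quantitative HTS, ADP production by PI4K2A was quantified luminescently after 1 h at ambient temperature; 100 microM adenosine served as plate-quality control.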
PI5P4Ka inh – PI5P4K alpha (human) kinase inhibition; P48426; PI5P4Kalpha enzyme, ADP-Glo luminescence, 60 min; stronger effect = lower value; max response, %; 330,000 compounds, 1.2% hits; AID 652105; active = max response of -50% or lower; inconclusive = between -30% and -50%; inactive = -30% or higher; also: value at the top dose of about 77 µM
Target sequence (P48426 whole entry, looked up): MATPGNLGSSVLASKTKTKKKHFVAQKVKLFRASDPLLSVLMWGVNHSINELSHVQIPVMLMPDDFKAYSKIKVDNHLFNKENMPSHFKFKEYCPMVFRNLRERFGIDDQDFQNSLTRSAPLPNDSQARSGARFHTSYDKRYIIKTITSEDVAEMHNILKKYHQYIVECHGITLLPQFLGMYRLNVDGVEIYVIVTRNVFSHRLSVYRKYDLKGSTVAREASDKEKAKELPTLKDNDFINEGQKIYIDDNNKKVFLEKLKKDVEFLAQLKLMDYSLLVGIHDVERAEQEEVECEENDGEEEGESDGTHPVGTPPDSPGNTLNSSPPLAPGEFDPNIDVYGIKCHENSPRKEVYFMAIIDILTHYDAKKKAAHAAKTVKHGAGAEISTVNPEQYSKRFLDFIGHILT
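Human PI5P4Kalpha with substrate in 0.038 M HEPES pH 7.4, 0.28 mM EGTA, 0.1% CHAPS, 5% DMSO; reaction started with 5 microM ATP (final), 60 min at room temperature. ADP formed read by ADP-Glo luminescence.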
CtBP-E1A inh – CtBP/E1A binding inhibition; AlphaScreen GST-E1A/His-CtBP binding, 1536-well; stronger effect = lower value; activity change, % (concentration not given with the values); 340,000 compounds, 0.49% hits; AID 651724
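Protein mix (5X: 125 nM each GST-E1A, His-CtBP) was incubated with pinned compound 2 h at 37 deg C in dark, in 50 mM Tris pH 8.0 buffer with 300 mM NaCl. Glutathione donor and nickel acceptor beads followed; AlphaScreen signal read after 1 h.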
pAkt inh – inhibitors of Akt phosphorylation; 360,000 compounds, 0.32% hits; Neuro2A IGF-stimulated pAkt S473 HTRF, 20 min; stronger effect = lower value; activity change, % for hits at 50 µM; AID 651550; in the data active = activity change below about -80%; inconclusive = mostly about -51% to -80%
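Neuro2A cells in DMEM with 0.5% FBS, overnight at 37 deg C, given compound at single 50 µM final, then IGF (6 nM final) for 20 min at 37 deg C. Lysed; phospho-Akt Ser473 by HTRF after 24 h, 665/615 ratio.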
Six1-Eya2 blk – blocks human Six1 binding to Eya2 | Q15475+O00167 | AlphaScreen GST-Six1/His-Eya2 binding, biochemical; stronger effect = lower value | activity change, % (test concentration not listed) | 360,000 compounds, 0.56% hits | AID 651725
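AlphaScreen luminescence read after one hour at 37 °C in darkness. Pin-transferred compounds met GST-Six1 and His-Eya2 protein (5X stock 250 nM/500 nM) plus glutathione donor and Ni-chelate acceptor beads (5X, 50 ug/mL).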
Of the large screens only hits and unclear results are named; the others gave an inactive call. Most compounds without a hit are left out; they make up all but 1.8% or so of the library. Rule as the data show it, unless noted: active = activity change below about -65%; inconclusive = mostly about -30% to -63%; inactive = weaker than that.

COc1cccc(CNc2nc(NCC3CC3)nc3ccsc23)c1	none
O=C(CSc1nnnn1-c1ccccc1)NC(=O)NCc1ccco1	PI5P4Ka inh -60
N#Cc1cccc(NC(=O)CSc2nnc(-c3n[nH]c4ccccc34)o2)c1	CtBP-E1A inh -86.6
O=C(NC(=S)NNC(=O)c1ccccc1O)c1ccco1	Six1-Eya2 blk -90.6
CC1=CC(=O)C=CC1=Nc1ccc(N(C)C)cc1	PI4K2A block inconclusive, PI5P4Ka inh -95, Six1-Eya2 blk inconclusive
O=C1C(NS(=O)(=O)c2ccc(Br)cc2)=C(N2CCCCC2)C(=O)c2ccccc21	PI4K2A block inconclusive, Six1-Eya2 blk inconclusive (no result: CtBP-E1A inh)
O=C(CNC(=O)c1cccnc1)N/N=C/c1ccc(O)cc1O	CtBP-E1A inh -86, Six1-Eya2 blk -72
CC1CCN(C2=C(NS(=O)(=O)c3ccc(Br)cc3)C(=O)c3ccccc3C2=O)CC1	PI4K2A block inconclusive, Six1-Eya2 blk -84 (no result: CtBP-E1A inh)
C=CCOC(=O)C1=C(C)NC(SCC(=O)OCC)=C(C#N)C1c1ccc(O)c(OC)c1 (configuration not stated)	PI5P4Ka inh -53.7
Cc1nn(-c2ccccc2)c(C)c1NC(=O)c1ccc(S(=O)(=O)N2CCCC2)cc1	none (no result: PI5P4Ka inh)
S=c1[nH]nc(-c2ccccc2)n1CC1CCCO1 (configuration not stated)	pAkt inh -99%
CCOC(=O)c1[nH]ncc1CN1CCCC(C(=O)c2cc(Cl)ccc2OC)C1 (configuration not stated)	none (no result: CtBP-E1A inh)
C=CCn1c(SCc2cc(=O)n3ccsc3n2)nc2scc(C3CC3)c2c1=O	none (no result: PI5P4Ka inh)
CC1(C)CC(=O)C(C(C2=C(O)CC(C)(C)CC2=O)c2ccc(O)c([N+](=O)[O-])c2)=C(O)C1	PI5P4Ka inh -68
CC(O)/C=C/c1ccc2ccccc2n1 (configuration not stated)	none (no result: PI5P4Ka inh)
CCN1CCN(C2=C(NS(=O)(=O)c3ccc(C)cc3)C(=O)c3ccccc3C2=O)CC1	none
CCC1(c2ccccc2)NC(=O)N(CC(=O)N2CCN(S(=O)(=O)c3ccccc3)CC2)C1=O (configuration not stated)	PI5P4Ka inh -64.9
N/C(=N\OC(=O)c1ccc(F)cc1)c1nonc1N	PI4K2A block inconclusive
C/C(=N\NC(=O)CNC(=O)c1cccnc1)c1cccc(O)c1	none (no result: CtBP-E1A inh)
C/C=C/c1ccc(OCCCNC)c(OC)c1	pAkt inh -119%
Cc1nn(-c2ccccc2)c2c1c(C)c(CCC(=O)N1CCOCC1)c(=O)n2C	none
Cc1ccc(N=Nc2ccc(O)c3ncccc23)cc1C	none
Cc1csc(NC(=O)c2cccn2C)n1	none (no result: PI5P4Ka inh)
Cc1nn2c(-c3cccc(NC(=O)c4ccc(Cl)cc4)c3)nnc2c2ccccc12	none (no result: PI5P4Ka inh, CtBP-E1A inh, pAkt inh, Six1-Eya2 blk)
COCCN(C(=O)c1ccco1)C(C(=O)NC1CCCC1)c1cccs1 (configuration not stated)	pAkt inh -92%
COc1ccc(-c2nnc(SCC(=O)N(C)C3CCCCC3)o2)cc1OC	none (no result: PI5P4Ka inh, CtBP-E1A inh, pAkt inh, Six1-Eya2 blk)
O=C(COC(=O)c1ccccc1Br)NCCC1=CCCCC1	none
COc1cc(/C=N/NC(=O)c2ccoc2C)ccc1O	none
COc1ccccc1CNc1nc(NC(C)C)nc2ccsc12	PI5P4Ka inh inconclusive
Cc1ccc(-n2ncc3c(N4CCC(Cc5ccccc5)CC4)ncnc32)cc1C	none (no result: PI5P4Ka inh, CtBP-E1A inh, pAkt inh, Six1-Eya2 blk)
COc1ccc(NC(=S)NCCCn2ccnc2)cc1	none
O=C(O)c1cc(Cl)c2c(c1)[C@@H]1C=CC[C@@H]1[C@H](c1ccc(S(=O)(=O)N3CCOCC3)cc1)N2	PI5P4Ka inh -53.0, Six1-Eya2 blk inconclusive
COC(=O)C[C@H]1c2cc(F)ccc2S(=O)(=O)N1c1ccccc1	none
Cc1nc(N2CCCCC2)sc1C(=O)c1cccc([N+](=O)[O-])c1	none
NCc1csc(Nc2cc(Oc3ccccc3)ncn2)n1	CtBP-E1A inh -77, Six1-Eya2 blk inconclusive
O=C(CSc1nnc(COc2ccccc2Cl)o1)NC(=O)NCc1ccco1	PI5P4Ka inh -75
O=C(NCc1ccco1)C1CCN(S(=O)(=O)N2CCOCC2)CC1	PI4K2A block -85.0 (no result: PI5P4Ka inh)
